A selection: hits, their analogues and other compounds. The true share with any hit is near 4.4%.
HUVEC tox IL1B = toxic to HUVEC cells under IL-1B stimulation | cell count reduction, % at 2 µM | AID 845 | 94,000 compounds, 0.41% hits | HUVEC cell count loss, Hoechst imaging, IL-1B stimulated;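 active means cell count reduction more than 3 SD above the screen-wide mean, cut at about 70% in these data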;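 further: normalized per plate to untreated control cells as the no-loss baseline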
NFkB transloc inh = blocks IL-1B driven NFkB nuclear translocation in HUVEC cells; HUVEC IL-1B NFkB p65 nuclear translocation imaging; inhibition, % at 2 µM; 94,000 compounds, 0.43% hits; AID 796;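 active means inhibition above about 30% together with a positive call from visual inspection of the well image, limit read from the data; inconclusive means inhibition above a set limit but visual check negative; inactive means inhibition not above a set limit, visual check negative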;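 further: nuclear over cytoplasmic p65 intensity ratio measured by imaging; 0% = IL-1B stimulated DMSO wells and 100% = unstimulated DMSO wells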
IL1B NFkB pot = enhances IL-1B driven NFkB nuclear translocation; HUVEC IL-1B NFkB p65 nuclear translocation imaging; 94,000 compounds, 0.3% hits; activation, % at 2 µM;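 active means activation above 40%, about the mean plus 3 SD, also judged a hit on visual image review; inconclusive means activation above 40% but not a hit on visual review; inactive means activation not above 40% and no visual hit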;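 further: percent activation is computed from the nuclear over cytoplasmic p65 intensity ratio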
Cav32 inh = inhibitors of human Cav3.2 T-type calcium channel; O95180; Cav3.2-expressing cells, Fluo-4 calcium fluorescence FDSS; active compounds read low; B-score at 10 µM; 100,000 compounds, 4% hits;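 active means single-dose well whose peak fluorescence ratio is a statistical outlier from its plate by either plate-standardised score or position-corrected B-score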
* hit, by the source's call; ? = inconclusive; . = not tested or not shown.

SMILES | HUVEC tox IL1B | NFkB transloc inh | IL1B NFkB pot | Cav32 inh
Cc1ccc(Nc2nc(CSc3nnnn3-c3ccccc3)cs2)cc1 | -15 | -4 | 4 | -4*
O=C1CC(c2ccc(F)c(Br)c2)C2=C(CCCC2=O)N1 (stereo not drawn) | . | . | . | 0.63
COc1cccc(CC(NC(C)=O)C(=O)NC2CCN(S(=O)(=O)c3ccc4ccccc4c3)CC2)c1 (stereo not drawn) | 13 | -10 | 10 | -0.013
Cc1cc(C(=O)OCC(=O)Nc2ccc(F)cc2)c(C)o1 | -58 | -25 | 25 | 0.14
CCCn1c(CN2CCN(c3cccc(Cl)c3)CC2)nc2c1c(=O)n(C)c(=O)n2C | -1 | 3 | -3 | -4.8*
CCCN(CC1CC1)C(=O)COC(=O)c1[nH]c(C)c(C(=O)OCC)c1C | 2 | -2 | 2 | -2.3
CC1(C)CC2CC(C)(CN2C(=O)C23CCC(C)(C(=O)O2)C3(C)C)C1 (stereo not drawn) | 6 | 6 | -6 | 0.59
COC(=O)c1ccc2c(c1)C(C)(C)C(/C=C/c1ccccc1O)=[N+]2C | 20 | 17 | -17 | -3.7*
COc1ccccc1C1CN=NC12CCCc1ccccc1C2=O (stereo not drawn) | -7 | 3 | -3 | -4.7*
O=C(Cc1c(F)cccc1Cl)c1ccc(O)cc1O | 26 | -13 | 13 | -0.5
O=C(Nc1ccccc1)c1cccnc1N1CCCC1 | 23 | 6 | -6 | -0.45
Cc1ccc(C(=O)NCCSc2ccc(Cl)cc2)cc1S(=O)(=O)Nc1ccccc1 | 23 | -6 | 6 | -2.8
Cc1oc(C)c2c(=O)ccc3c(c12)OC(N)=C(C#N)C3c1ccc(F)cc1 (stereo not drawn) | . | . | . | -3.3*
COc1ccc(Cn2c(CCC(=O)Nc3ccccc3)nc3cccnc32)cc1 | -2 | 2 | -2 | 1.9
O=C(CSc1nnc(-c2cccnc2)n1-c1ccccc1)N1CCN(c2ccc(F)cc2)CC1 | -13 | 5 | -5 | 4*
Clc1ccc(Cn2ncc3c(NCc4ccco4)ncnc32)c(Cl)c1 | 0 | 0 | 0 | -5.8*
Cc1oc(-c2ccc(Cl)cc2)nc1CN1CCC(C(=O)NCCCN2CCOCC2)CC1 | -1 | 7 | -7 | 0.74
CC1Cc2ccccc2N1C(=O)CSc1nnc2n1C(C)(C)Cc1ccccc1-2 (stereo not drawn) | 95* | 98* | -98 | -3
O=C(/C=C/c1ccccc1)N/C(=C/c1ccccc1)C(=O)N1CCCCC1 | -62 | 4 | -4 | -5.6*
C[n+]1cc[nH]c1SCC(=O)c1ccccc1 | 7 | 11 | -11 | 0.32
CCSc1nnc(NC(=O)Cc2ccc(OC)cc2)s1 | -1 | -1 | 1 | -2
C=CCn1c(SCCOc2ccc(OC)cc2)nnc1C(CO)NC(=O)c1ccc(OC)cc1 (stereo not drawn) | 14 | -12 | 11 | -0.51
O=C(Nc1ccccc1Cl)C1CCN(Cc2cnn(-c3ccccc3)c2-n2cccc2)CC1 | -57 | -25 | 12 | -8.3*
CCOC(=O)c1c(-c2ccc(C)cc2)csc1NC(=O)C1CC=CCC1C(=O)O (stereo not drawn) | 12 | 8 | -8 | .
Cc1ccc(CSCC(=O)N/N=C/c2sccc2C)cc1 | 0 | -25 | 25 | -4.9*
SMILES | HUVEC tox IL1B | NFkB transloc inh | IL1B NFkB pot | Cav32 inh
O=C(NCc1ccco1)C(c1cccs1)N(C(=O)C1COc2ccccc2O1)c1cccc(O)c1 (stereo not drawn) | -13 | -2 | 2 | -8.6*
CCC(C(=O)Nc1cccc(C(F)(F)F)c1)c1ccccc1 (stereo not drawn) | 12 | -5 | 4 | -6.8*
Cc1oc(-c2ccccc2Cl)nc1Cn1cccc1C1=NC(c2ccccc2)CO1 (stereo not drawn) | . | . | . | -6.7*
CC(C)(C)c1ccc(/C=N/NC(=O)Cc2c[nH]c3ccccc23)cc1 | 2 | -3 | 3 | -2.5
CCNc1nc(NC(C)C)nc(N(C#N)CCOc2ccc(Cl)cc2Cl)n1 | -14 | -24 | 24 | -9.4*
Cc1ccc(NS(=O)(=O)c2cc(C(=O)NCCSc3ccc(C)cc3)ccc2C)cc1 | -1 | 5 | -5 | -4.4*
CCOc1ccc(OCCSc2nc3ccccc3o2)cc1 | 4 | 42* | -42 | 0.21
NC(=O)CSc1nnc(Cc2cccs2)n1C1CCCCC1 | -9 | -17 | 17 | 1.1
Cc1cc(C)c[n+](-c2nc3ccccc3nc2C(=C=[N-])C#N)c1 | -5 | -1 | 1 | 0.18
COc1cc2nc(=S)n3[nH]c(CCn4c(C)nc5ccccc54)nc3c2cc1OC | . | . | . | 3.3*
CC1CCN(C(=O)C2CCN(CCCc3ccccc3)CC2)CC1 | . | . | . | -4.5*
O=C(COc1ccc(S(=O)(=O)NC2CCCCC2)cc1)NC1CCCCC1 | -9 | -2 | 2 | -3.3
O=C1c2ccccc2C(=O)N1CCCN1CCN(CCCN2C(=O)c3ccccc3C2=O)CC1 | 89* | 98* | -98 | .
CCN1/C(=C/c2ccc3cccc(C)c3[n+]2CC)Sc2ccccc21 | -8 | 4 | -4 | -3.9*
O=C(Nc1nnc(C2CCCC2)s1)C1CCC1 | 9 | -40 | 40* | -0.0044
COc1ccc(OC)c(NC(=O)C2CCN(Cc3cnn(-c4ccccc4)c3-n3cccc3)CC2)c1 | 19 | 4 | -4 | -8.7*
CCOC(=O)CCSc1nnc(-c2cccnc2)n1-c1ccccc1OC | -14 | -2 | 2 | 0.69
O=C(NC(Cc1ccccc1)C(=O)NCc1ccccn1)c1ccco1 (stereo not drawn) | -187 | 6 | -6 | 0.09
O=C(Nc1ccccc1)c1ccccc1NS(=O)(=O)c1ccc(Cl)s1 | -10 | -14 | 14 | -8.7*
O=C(CN1CCC(C(=O)c2ccc(F)cc2)CC1)Nc1ccc(F)cc1 | -4 | 4 | -4 | -5.4*
Cc1ccc(S(=O)(=O)NCCC2(C(C)C)CCOC(C)(C)C2)cc1 (stereo not drawn) | -3 | -8 | 8 | -0.71
COc1ccc(CCN(C(=O)C(F)(F)F)C(C(=O)NC2CCCCC2)c2ccc(C)s2)cc1OC (stereo not drawn) | -21 | -17 | 17 | -0.14
CCCCCN(CCCCC)C(=O)C(CCC(=O)O)NC(=O)c1ccc(Cl)c(Cl)c1 (stereo not drawn) | . | . | . | -8.5*
Cc1cc2c(=O)n(Cc3ccco3)c(SCC(=O)c3ccc(Cl)s3)nc2s1 | 5 | -6 | 6 | -4.7*
C=CCC1(O)C(=O)N2C(=C1C(=O)N1CCOCC1)c1ccccc1CC2(C)C (stereo not drawn) | 3 | 6 | -6 | 0.14
SMILES | HUVEC tox IL1B | NFkB transloc inh | IL1B NFkB pot | Cav32 inh
Cc1cc(=O)[nH]c(SCC(=O)Nc2ccc(Br)cc2)c1C#N | -25 | -10 | 10 | -9.8*
O=C(CCSCCc1ccccn1)Nc1ccc(Br)cn1 | 14 | -4 | -15 | 0.085
Cc1ccccc1OCCNC(=O)c1ccccc1Sc1ccccc1C#N | -16 | -2 | 2 | -5.5*
O=S(=O)(NCCCCCNS(=O)(=O)c1ccc(F)cc1)c1ccc(F)cc1 | -8 | 12 | -12 | -5.8*
Cc1ccc(NCc2nnc(SCC(=O)N3CCCCC3)n2CC2CCCO2)c(C)c1 (stereo not drawn) | -14 | 0 | -1 | -0.17
Fc1ccc(-n2[nH]nnc2=S)cc1N1CCCC1 | 10 | 10 | -10 | -0.078
O=S(=O)(c1ccc2c(c1)oc1ccccc12)N1CCOCC1 | 5 | 6 | -6 | -0.58
OC1CN=C2C=CC=CN2C1 (stereo not drawn) | -12 | -24 | 24 | -7.4*

High-throughput results from PubChem.
